In PubChem BioAssay AID624169 (The Scripps Research Institute Molecular Screening Center, 2012):
Hit rate of the full screen: of about 360,000 compounds, about 2,400 (0.67%) were called active. Shown is part of a subset that was picked to be rich in actives. A number with no mark means an inactive call.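 The calls were made as follows: active = activation above a run cutoff, the mean activation of all tested compounds plus 3 SD (cut at about 14% in these data); inactive = the rest.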

target: 5-hydroxytryptamine receptor 2A (Mus musculus) (UniProt P35363); assay: mouse Htr2a agonists via beta-arrestin recruitment, primary screen, cell-based, luminescence (AID 624169); settings: CHO-K1 mHTR2A beta-arrestin complementation, at 7.6 µM, active compounds read high, percent of 30 µM serotonin response;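 also: 0% = plate median of compound wells and 100% = 30 µM serotonin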
Sequence (P35363 whole entry, looked up): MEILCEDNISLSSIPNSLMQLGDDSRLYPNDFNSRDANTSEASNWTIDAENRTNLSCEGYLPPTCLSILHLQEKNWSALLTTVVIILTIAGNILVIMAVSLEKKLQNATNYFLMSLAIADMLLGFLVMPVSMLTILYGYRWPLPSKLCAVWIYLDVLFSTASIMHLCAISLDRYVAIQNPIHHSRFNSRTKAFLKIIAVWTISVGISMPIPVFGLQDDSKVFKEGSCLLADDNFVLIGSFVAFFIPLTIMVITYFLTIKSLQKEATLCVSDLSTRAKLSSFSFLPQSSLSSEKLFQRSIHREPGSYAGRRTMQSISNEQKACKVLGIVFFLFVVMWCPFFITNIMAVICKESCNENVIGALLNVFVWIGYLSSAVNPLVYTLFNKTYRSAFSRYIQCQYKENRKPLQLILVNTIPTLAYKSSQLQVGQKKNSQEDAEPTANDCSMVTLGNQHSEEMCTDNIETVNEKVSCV

SMILES	activation
COc1ccc(/C(=N\O)c2nccc3cc(OC)c(OC)cc23)cc1OC	24.7% (active)
CN(C)[C@@H]1C(=O)C(C(N)=O)=C(O)[C@@]2(O)C(=O)C3=C(O)c4c(O)ccc(Cl)c4[C@@H](O)[C@H]3C[C@@H]12	15.9% (active)
COc1ccccc1Nc1nnc(SC(C)C(=O)NC2CC2)s1 (configuration not stated)	14.8% (active)
O=C1C=C(c2cccc(Cl)c2)C[C@@H](c2ccc(F)cc2)C1	-0.66%
COc1ccc(C)cc1N(C(=O)Cn1nnc(-c2ccc(C)o2)n1)C(C(=O)NC1CCCC1)c1ccncc1 (configuration not stated)	-2.27%
CCn1c(SCC(=O)N/N=C/c2ccccc2OCC(=O)O)nnc1-c1ccc(C(C)(C)C)cc1	6.89%
CCOCCOC(=O)C1=C(C)N(C)C(=O)NC1c1ccccc1F (configuration not stated)	1.37%
O=C(CN1CCOCC1)N1CCCc2c1c(=O)oc1ccc(OCc3ccccc3)cc21	-4.24%
CCOc1ccc(/C=C/C(=O)OCC(=O)c2ccccc2OC)cc1OC	-3.76%
CC(=O)c1cc(CN2CCC(n3nccc3NC(=O)c3ccccc3Cl)CC2)cs1	1.51%
O=c1oc(-c2ccco2)nc2sc3c(c12)CCCCC3	-3.64%
COC(=O)c1ccc(S(=O)(=O)NCc2ccccc2)n1C	-2.3%
Cc1cc([N+](=O)[O-])c(NC2CCCCC2)c([N+](=O)[O-])c1	0.25%
Cc1ccc2cc(CCNC(=O)c3ccc4c(c3)OCO4)c(=O)[nH]c2c1	5.29%
COCCN(C(=O)c1ccccc1F)c1c(N)n(Cc2ccccc2)c(=O)[nH]c1=O	-0.11%
CC1CCCCC1NC(=O)CCS(=O)(=O)c1ccc2c(c1)NC(=O)CO2 (configuration not stated)	1.84%
CSc1ccc(NC(=O)N2CC(C)OC(C)C2)cc1 (configuration not stated)	-3.29%
O=C1CC(c2cccc(Cl)c2)CC(O)=C1C=Nc1ccccc1 (configuration not stated)	20.8% (active)
CSc1ncnc2c1ncn2CCCNCc1ccco1	5.16%
CC(=O)N1c2ccc(S(=O)(=O)N3CCC(C(=O)NC4CCCC(C)C4C)CC3)cc2CC1C (configuration not stated)	-2.05%
CC1=C(C(=O)N2CCOCC2)CC(CC(=O)NCC2CCCCC2)C(=O)N1Cc1ccc(F)cc1 (configuration not stated)	0.51%
CCc1ccc(N2CC(C(=O)Nc3ccc(S(=O)(=O)Nc4nccs4)cc3)CC2=O)cc1 (configuration not stated)	-3.72%
Cc1ccc(NS(=O)(=O)c2cccs2)cc1S(=O)(=O)N1CCCCCC1	-1.7%

SMILES	activation
COC(=O)c1ccccc1N=Nc1c(C)[nH][nH]c1=O	-4.12%
COc1ccc(NC(=O)CC2COc3ccccc3O2)c(OC)c1 (configuration not stated)	2.64%
CCOC(=O)N1CCN(C(=O)C[C@@H]2C[C@@]3(C(=O)OC)CCCCC=C3N(CCC3=CCCCC3)C2=O)CC1	-5.86%
N#Cc1c(NC(=O)CCCl)sc2c1CCCCC2	20% (active)
O=C(CSc1nnc(N2CCOCC2)n1-c1cccc(F)c1)N1CCN(c2ccccn2)CC1	-5.52%
COCCCn1cc(CN2CC(N(C)C)CS2(=O)=O)nn1 (configuration not stated)	5.48%
O=C(c1ccc(NS(=O)(=O)c2ccc3[nH]c(=O)[nH]c3c2)cc1)N1CCCCC1	2.95%
COC(=O)c1ccc(S(=O)(=O)N2CCC(c3nc4ccccc4o3)CC2)cc1	2.01%
CCCCNc1c(-c2cccc(Sc3ccc(OC)cc3)c2)nc2ccccn12	23.6% (active)
COc1ccc(/C=N/NC(=O)Cn2cc(C(F)(F)F)ccc2=O)cc1	-1.47%
Cc1cc(C)n(S(=O)(=O)c2cccc([N+](=O)[O-])c2)n1	18.4% (active)
Cc1ccc(OCc2nnc(NC(=O)OCC(C)C)s2)cc1	-4.72%
O=C(NCCCN1CCN(c2ccccc2F)CC1)C1CCC(=O)N1C1CCCCC1 (configuration not stated)	16.5% (active)
CC(C)NS(=O)(=O)c1ccc(NC(=O)C2CCCCC2)cc1	-5.58%
Cn1ncc2c(N3CCCCC3)nc(NCCCO)nc21	1.52%
COC(=O)[C@]12CCCCC=C1N(Cc1ccc3c(c1)OCO3)C(=O)[C@H](CC(=O)N1CCOCC1)C2	2.87%
CCCCN(C(=O)c1ccc(C)o1)c1c(N)n(CCCC)c(=O)[nH]c1=O	-12.3%
CC(=O)c1ccc(OCCCC(=O)Nc2ccc(C)c(S(=O)(=O)N3CCOCC3)c2)cc1	4.29%
COc1ccc(-c2nc3cc([N+](=O)[O-])ccc3o2)cc1OC	15.3% (active)
CC(=O)Oc1ccc2c(=O)oc(-c3ccc([N+](=O)[O-])cc3)nc2c1	6.81%
FC(F)(F)COc1nc(N2CCCCC2)nc(N2CCNCC2)n1	25.4% (active)
Cc1ccc(N2C(=O)C3N=NN(CC(=O)N4N=C(c5cccc6ccccc56)CC4c4ccccc4)C3C2=O)cc1 (configuration not stated)	17.6% (active)
C=CCn1c(CCNC(=O)c2cccs2)n[nH]c1=S	4%

SMILES	activation
O=C(NCc1ccco1)/C(=C/c1ccco1)NC(=O)c1ccccc1	2.71%
CN(c1ccccc1)S(=O)(=O)c1ccc(C(=O)N2CCN(c3ccccc3Cl)CC2)cc1	-7.83%
O=C(NNS(=O)(=O)c1ccccc1C(F)(F)F)c1cc2ncc(C(F)(F)F)cc2s1	2.01%
CC(C)(C)SCCSC1=CC(=O)CC(c2ccccc2)C1 (configuration not stated)	-1.98%
COc1ccc(/C(O)=C2/C(=O)C(=O)N(c3nc(C)c(C)s3)C2c2ccco2)cc1 (configuration not stated)	0.59%
CCCCN(C(=O)COc1ccc(NC(C)=O)cc1)C1CCS(=O)(=O)C1 (configuration not stated)	-2.25%
Cc1nc2ccccc2nc1CC(O)(c1ccccc1)c1ccccc1	1.95%
CC(C)NC(=O)CSc1nnc(COc2ccccc2Cl)o1	0.27%
O=C(c1cccs1)n1nc(NCc2ccccc2)nc1NCc1ccccc1	-1.74%
CC(C)(C)NC(=O)Cn1cnc2cc([N+](=O)[O-])ccc2c1=O	-0.6%
COC(=O)c1ccc(CN2C(=O)C(Cc3ccccc3)ON=C2c2ncccc2C)o1 (configuration not stated)	0.18%
NC(=O)c1ccc(CN2CCC(Cc3ccccc3)CC2)cc1	-5.52%
COc1ccccc1-c1nn(Cc2ccccc2)cc1C(=O)N1CCN(c2ncccn2)CC1	11.3%
CCOP(=O)(OCC)C(Nc1ccc([N+](=O)[O-])cc1)c1ccc(Cl)cc1 (configuration not stated)	-5.36%
C=CCn1c(=NC(=O)c2cccs2)sc2cc(NC(C)=O)ccc21	23.5% (active)
CC(=O)Nc1cc(-c2ccccc2F)cn2c(-c3cccc(C(F)(F)F)c3)cnc12	1.96%
Cc1ccc2cc(CN(c3ccc(C)c(C)c3)S(C)(=O)=O)c(=O)[nH]c2c1	-0.92%
O=C(COC(=O)CCOc1ccccc1)Nc1cc(S(=O)(=O)N2CCCCC2)ccc1Cl	2.8%
Oc1ccc(CN2CCN(c3ncccn3)CC2)cc1	30.1% (active)
O=C(CN1C(=O)NC2(CCCCCC2)C1=O)Nc1ccc([N+](=O)[O-])cc1	-2.54%
COc1ccccc1N1CC(C(=O)NCCN2C(=O)S/C(=C\c3cccnc3)C2=O)CC1=O (configuration not stated)	-0.83%
Cc1ccccc1CSCC(=O)NC(=O)NC(C)(C)C	19.9% (active)
O=C1CCc2cc(S(=O)(=O)N3CCC(C(=O)NCc4ccccc4Cl)CC3)ccc2N1	19.6% (active)

SMILES	activation
CC(=O)OCCOCn1cnn2c(=O)c(Br)c(C)nc12	1.26%
CC(C)CN(C(=O)c1cccc(S(=O)(=O)N2CCCCC2)c1)C1CCS(=O)(=O)C1 (configuration not stated)	3.09%
C=C1C(=O)OC2C1CCC(C)=CCCC1(C)OC21 (configuration not stated)	17.6% (active)
Cc1ccccc1NC(=O)CCOc1ccccc1	4.29%
Cc1ccc(C(=O)N2CCN(C3CCCCC3)CC2)s1	7.15%
CO/N=C/CC(=O)c1ccc(OC)cc1	21.9% (active)
CNc1ccc(SC#N)cc1	8.45%
Cc1ccccc1C(=O)N1CCC(C(=O)Oc2ccc(C#N)cc2)CC1	-3.91%
COCCCN1C(=O)c2ccc(C(=O)Nc3ccc(OC)cc3OC)cc2C1=O	12.7%
CCNC(=O)c1cc2c(c(-c3cccc(-c4cncnc4)c3)n1)[C@H](CCO)N(C(C)=O)C2	-0.81%
CCCCNS(=O)(=O)c1ccc2nc(SCC(=O)Nc3cc(C)cc(C)c3)[nH]c2c1	12.2%
CCN(CCn1cccn1)Cc1nc(-c2ccc(C(=O)OC)cc2)no1	2.48%
O=C(Nc1cccc2cccnc12)c1ccc2sc([C@H]3C[C@H](O)[C@@H](CO)O3)nc2c1	16.7% (active)
O=C(OCC(=O)N1CCN(C(=O)c2ccco2)CC1)c1c(Cl)cccc1Cl	-3.04%
O=C(O)C1C2C=CC(O2)C1C(=O)NCCc1cccc(Cl)c1 (configuration not stated)	21.1% (active)
COc1ccc(CNC(=O)c2ccc(NS(=O)(=O)c3ccc4[nH]c(=O)[nH]c4c3)cc2)cc1OC	16.1% (active)
Cc1cccc(NC(=O)c2cc(S(=O)(=O)N3CCC4(CC3)OCCO4)ccc2F)c1	-2.45%
O=C(NC(c1ccc(Cl)cc1)c1cnccn1)C1CCN(Cc2ccc(Cl)cc2)CC1 (configuration not stated)	-6.28%
CC1=NCCN1S(=O)(=O)c1cccc([N+](=O)[O-])c1	-2.76%
CN(N)c1nc(N2CCCC2)nc(N2CCCC2)n1	3.15%
CCN(CC(=O)Nc1ccccc1OC)C(=O)Cn1cnc2ccccc2c1=O	2.03%
Cc1ccc(C(=O)OCC(=O)N2CCCCCC2)cc1S(=O)(=O)N1CCOCC1	4.82%
COc1ccc(CCNC(=O)C2CCCN2C(=O)Nc2ccccc2)cc1OC (configuration not stated)	-3.12%
